# Bead autofluor: flagged as autofluorescent in microsphere protease counterscreen | AID 624483 | compound autofluorescence counterscreen, microsphere flow cytometry; hits give high values | fluorescence intensity (concentration not given with the values) | hit rate 3.1% among 360,000; in the data active means fluorescence intensity above about 16000; inconclusive means no clear call, values can overlap the other calls
# BoNT-F LC inh: inhibitors of Botulinum neurotoxin F light chain protease; Multiplex microsphere protease cleavage assay, flow cytometry; inhibition, % at 10 µM; hit rate 0.22% among 360,000; in the data active means inhibition above about 35%, passing the limit was not always enough; inconclusive means no clear call, values can overlap the other calls
# MazEF act: activators of E. coli MazEF toxin-antitoxin RNase. P0AE70. FAM/BHQ RNA-DNA oligo cleavage fluorescence, 5 h. activation, % at 20 µM. hit rate 0.32% among 350,000. AID 504720; in the data active means activation above about 50%
# Vc quorum ag: induces V. cholerae light production without autoinducers; V. cholerae BH1578 lux reporter, luminescence, 6 h; AID 588436; hit rate 0.16% among 350,000; activation, % at 18.7 µM; in the data active means activation mostly above about 9.7%, no sharp cut-off; inconclusive means no clear call, values can overlap the other calls; inactive means mostly below about 3.7%
# Anthrax LF inh2: inhibitors of Bacillus anthracis lethal factor protease | multiplex microsphere protease cleavage assay, LF | hit rate 0.12% among 360,000 | P15917 | inhibition, % at 10 µM
# BoNT-A LC inh2: BoNT A light chain protease inhibition; multiplex microsphere protease substrate cleavage, flow cytometry; inhibition, % at 10 µM; hit rate 0.17% among 360,000
# A number is an active result; . = inactive; ? = inconclusive; / = not tested or not shown. This is a sample that favours compounds with a hit; in the whole collection about 3.9% have one here. Unless noted, no stated cut-off is given here; in the data, active means inhibition above about 30%; inconclusive means no clear call, values can overlap the other calls; inactive means below that.
SMILES,Bead autofluor,BoNT-F LC inh,MazEF act,Vc quorum ag,Anthrax LF inh2,BoNT-A LC inh2
N#CCSc1ccsc1C(=O)Nc1ccc(F)cc1,16375,.,.,.,.,.
CNC(=O)/C(C#N)=C/c1ccc(-c2nc3ccccc3s2)o1,.,.,94.0,.,.,.
CCOC(=O)C1CCCN(C(=O)Cn2nc(C)c3c(C)n(-c4ccccc4)nc3c2=O)C1 (stereo not given),.,.,.,.,.,.
O=C(c1cccc(S(=O)(=O)N2CCOCC2)c1)N1CCN(c2ccccc2)CC1,.,.,.,.,.,.
CC(=O)Nc1cccc(-n2nnc(SCC(N)=O)n2)c1,.,.,.,.,.,.
O=C(O)CCCCCN1C(=O)/C(=C\c2ccncc2)SC1=S,.,.,.,.,.,.
Cc1ccc2nc(NC(=O)CCNS(=O)(=O)c3cccs3)sc2c1,.,.,.,.,.,.
CCN1C(=O)/C(=C2/C=Cc3ccccc3N2C)OC1=S,/,/,113.0,.,/,/
CCN(CC)S(=O)(=O)c1cccc(NC(=O)c2ccc(C#N)cc2)c1,.,.,.,.,.,.
C[C@@H]1CN([C@@H](C)CO)C(=O)CCCn2nncc2CO[C@H]1CN(C)S(=O)(=O)c1ccc(Oc2ccccc2)nc1,.,.,.,.,.,.
Cc1ccc(CC2C(=O)N(C)C(=O)N(C)C2=O)s1,21258,.,.,.,.,?
Cc1cc2oc(C(=O)N(Cc3ccco3)C3CCS(=O)(=O)C3)cc(=O)c2cc1Cl (stereo not given),23579,.,.,.,.,.
C=C1N(c2cccc(Cl)c2)C(=O)OC1(C)C,.,.,.,.,.,.
Fc1ccc(/C=N/NC2=Nc3cccc4cccc2c34)cc1,.,.,110.3,.,.,.
C[C@@H]1CN([C@@H](C)CO)C(=O)CCCn2nncc2CO[C@H]1CN(C)C(=O)c1ccncc1,.,.,.,.,.,.
CC/C(Cc1ccccc1)=N\NC(=O)c1cc([N+](=O)[O-])cc([N+](=O)[O-])c1,.,.,.,.,.,.
CCn1c(SCC(=O)N(C)C2CCS(=O)(=O)C2)nnc1-c1ccccc1 (stereo not given),.,.,.,.,.,.
COc1cccc(CC(NC(C)=O)C(=O)NC2CCN(S(=O)(=O)c3ccc(F)cc3)CC2)c1OC (stereo not given),.,.,.,.,.,.
COc1ccc(-c2cc(C(=O)Nc3cc(Br)ccc3O)no2)cc1,.,.,.,.,.,.
O=C(OCn1ncc(Cl)c(Cl)c1=O)c1ccccc1Cl,16218,.,.,.,.,.
c1ccc(Cn2nnnc2-c2ccco2)cc1,16264,.,.,.,.,.
Cc1cccc(C)c1NC(=O)N1CCC(c2nc3ccccc3o2)CC1,23165,.,.,.,.,?
CCN(CCCNC(=O)C1CCC(=O)N1Cc1ccc(C)cc1)c1cccc(C)c1 (stereo not given),.,.,.,/,.,.
Cc1cccc(OCC(=O)Nc2ccc3nc(C)sc3c2)c1,.,.,.,.,.,.
CCOC(=O)c1ccc(NC(=O)C(C)NS(=O)(=O)c2ccc(OC)cc2)cc1 (stereo not given),16181,.,.,.,.,.
SMILES,Bead autofluor,BoNT-F LC inh,MazEF act,Vc quorum ag,Anthrax LF inh2,BoNT-A LC inh2
O=C(NCc1cccc(Cl)c1)c1ccco1,22733,.,.,.,.,.
N#C/C(=C/c1ccc(-c2ccc([N+](=O)[O-])cc2)o1)C(=O)Nc1nc(-c2cccs2)cs1,.,.,.,.,.,.
O=C(O)c1ccc2c(c1)C(c1ccccc1)OC2=O (stereo not given),16408,.,.,.,.,.
O=C(Nc1ccccc1N1CCN(C(=O)c2ccc(Cl)cc2)CC1)c1cc2ccccc2o1,.,.,.,.,.,.
CC(C)Nc1nc(NC(C)C)nc(C(N)=O)n1,16247,.,.,.,.,.
COc1ccc(CNC(=O)Cc2csc(Nc3nc(=S)[nH]c4ccccc34)n2)cc1,.,.,.,.,.,.
CC(C)C[C@H]1CN(CCCC[C@@H]2CNC(=O)C(=O)N2CC2CCCCC2)C(=O)C(=O)N1CCc1ccccc1,.,.,/,/,.,.
Cc1cccc(C)c1NC(=O)Cn1c(=O)n(CCC(=O)NCc2ccco2)c(=O)c2sccc21,20666,.,.,.,.,.
CCOCCCNc1ncnc2c1[nH]c1ccccc12,.,.,.,.,.,.

# Bioassay records deposited in PubChem by several laboratories.
